Reference: PubChem BioAssay (EPA / NIEHS)
Results filed as inconclusive are left out. The source made the active and inactive calls. How the source made its calls: active means hit-call score of the fitted dose curve at least 0.9, where 1 is the maximum; inconclusive means response in the unintended direction; inactive means score below 0.9.

Target: Retinoic acid receptor RXR-alpha (Homo sapiens) (UniProt P19793)
Experiment: ATG_RXRa_TRANS: Attagene TRANS-FACTORIAL HepG2 Assay for human Retinoid X Receptor alpha (RXRa) (AID 2283012)
Summary of the method: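 HepG2 cells transiently transfected with GAL4-UAS reporter units and chimeric RXRa-Gal4 protein, treated 24 h. Reporter mRNA measured by RT-PCR, fluorescent labelling, HpaI digestion and capillary electrophoresis. Induction fitted against DMSO.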

Retinoic acid receptor RXR-alpha (Homo sapiens), sequence (P19793 whole entry, looked up): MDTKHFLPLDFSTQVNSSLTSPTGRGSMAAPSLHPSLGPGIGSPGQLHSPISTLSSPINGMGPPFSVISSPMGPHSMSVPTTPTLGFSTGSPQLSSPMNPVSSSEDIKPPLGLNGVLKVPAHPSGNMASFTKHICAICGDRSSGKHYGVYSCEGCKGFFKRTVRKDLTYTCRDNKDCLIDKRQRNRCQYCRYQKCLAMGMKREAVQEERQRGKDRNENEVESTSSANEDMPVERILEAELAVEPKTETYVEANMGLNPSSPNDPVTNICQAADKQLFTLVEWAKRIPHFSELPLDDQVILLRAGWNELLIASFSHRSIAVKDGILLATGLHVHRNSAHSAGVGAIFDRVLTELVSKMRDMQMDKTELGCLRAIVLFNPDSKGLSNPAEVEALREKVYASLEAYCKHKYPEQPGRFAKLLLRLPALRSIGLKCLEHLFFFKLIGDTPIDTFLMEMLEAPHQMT

| Compound | outcome | AC50 |
| --- | --- | --- |
| O=C(O)c1cc(I)cc(I)c1I | inactive | – |
| COCCl | inactive | – |
| Nc1cccnc1 | inactive | – |
| N#CCC#N | – | 43.1 µM (active) |
| C[CH2][Hg][S]c1ccccc1C(=O)O | inactive | – |
| O=S(=O)(F)C(F)(F)C(F)(F)C(F)(F)C(F)(F)F | inactive | – |
| CCOC(=O)OC1=C(c2cc(C)ccc2C)C(=O)NC12CCC(OC)CC2 (configuration not stated) | inactive | – |
| COC(=O)c1cc(Oc2ccc(Cl)cc2Cl)ccc1[N+](=O)[O-] | inactive | – |
| CCCCOC(C)=O | inactive | – |
| N#Cc1ccncc1 | inactive | – |
| OC[P+](CO)(CO)CO | inactive | – |
| N#CCCC(Br)(C#N)CBr (configuration not stated) | inactive | – |
| c1csc(-c2ccc(-c3cccs3)s2)c1 | inactive | – |
| OC(Cc1ccccc1Cl)(Cn1cncn1)C1(Cl)CC1 (configuration not stated) | inactive | – |
| C=CC(=O)[O][Sn]([CH2]CCC)([CH2]CCC)[CH2]CCC | – | 0.00177 µM (active) |
| O=C1C=CC(=O)c2ccccc21 | inactive | – |
| CCCCCCCCCCCCCCC(Br)C(=O)O (configuration not stated) | – | 26.7 µM (active) |
| O=S1(=O)OC(c2cc(Br)c(O)c(Br)c2)(c2cc(Br)c(O)c(Br)c2)c2ccccc21 | inactive | – |
| Cc1ccccc1OP(=O)(Oc1ccccc1)Oc1ccccc1 | inactive | – |
| Brc1c(Br)c(Br)c(Oc2c(Br)c(Br)c(Br)c(Br)c2Br)c(Br)c1Br | inactive | – |
| COP(=S)(OC)Oc1cc(Cl)c(I)cc1Cl | inactive | – |
| O=C1c2ccccc2C(=O)C1C(=O)C(c1ccccc1)c1ccc(Cl)cc1 (configuration not stated) | inactive | – |
| c1cc[c]([Sb]([c]2ccccc2)[c]2ccccc2)cc1 | inactive | – |
| CCCCCCCCCCCCN(C)C | inactive | – |

Target: human Retinoid X Receptor beta (RXRb), RXRB (gene 6257) (UniProt P28702)
Sequence (P28702 whole entry, looked up): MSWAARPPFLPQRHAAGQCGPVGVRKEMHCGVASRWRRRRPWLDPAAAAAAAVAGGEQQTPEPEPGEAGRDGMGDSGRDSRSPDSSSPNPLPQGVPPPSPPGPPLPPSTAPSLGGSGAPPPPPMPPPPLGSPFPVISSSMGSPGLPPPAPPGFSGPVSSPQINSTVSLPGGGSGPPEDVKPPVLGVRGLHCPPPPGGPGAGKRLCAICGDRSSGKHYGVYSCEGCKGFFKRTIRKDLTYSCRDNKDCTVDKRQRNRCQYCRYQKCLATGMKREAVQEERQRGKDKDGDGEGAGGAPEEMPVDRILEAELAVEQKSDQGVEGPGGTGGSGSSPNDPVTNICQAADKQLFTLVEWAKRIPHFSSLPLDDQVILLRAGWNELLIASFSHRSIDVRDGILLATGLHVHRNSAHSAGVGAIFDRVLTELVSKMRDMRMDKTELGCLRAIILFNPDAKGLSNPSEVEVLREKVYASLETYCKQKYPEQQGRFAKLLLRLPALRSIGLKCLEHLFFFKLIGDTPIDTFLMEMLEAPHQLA
Experiment: ATG_RXRb_TRANS: Attagene TRANS-FACTORIAL HepG2 Assay for human Retinoid X Receptor beta (RXRb) (AID 2283013)
Summary of the method: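 HepG2 cells were transiently transfected with multiplexed GAL4-UAS reporters and a chimeric RXRb-Gal4 construct, then exposed for 24 h. Reporter mRNA was quantified by RT-PCR, FAM labeling, HpaI digestion and capillary electrophoresis; gain of signal was scored against DMSO.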

| Compound | outcome | AC50 |
| --- | --- | --- |
| CC1(C)[C@H](/C=C2\CCSC2=O)[C@@H]1C(=O)OCc1coc(Cc2ccccc2)c1 | inactive | – |
| N#CCC#N | – | 10.3 µM (active) |
| C=CCN=C=S | inactive | – |
| C[CH2][Hg][S]c1ccccc1C(=O)O | – | 1.72 µM (active) |
| CCOC(=O)OC1=C(c2cc(C)ccc2C)C(=O)NC12CCC(OC)CC2 (configuration not stated) | inactive | – |
| CCOP(=O)(OCC)SCCSCC | inactive | – |
| COC(=O)c1cc(Oc2ccc(Cl)cc2Cl)ccc1[N+](=O)[O-] | inactive | – |
| N#Cc1ccccc1Cl | inactive | – |
| C#CCO | inactive | – |
| C=CC(=O)OCC(COC(=O)C=C)(COC(=O)C=C)COC(=O)C=C | – | 100 µM (active) |
| N#Cc1ccncc1 | inactive | – |
| c1csc(-c2ccc(-c3cccs3)s2)c1 | inactive | – |
| OC(Cc1ccccc1Cl)(Cn1cncn1)C1(Cl)CC1 (configuration not stated) | inactive | – |
| C=CC(=O)[O][Sn]([CH2]CCC)([CH2]CCC)[CH2]CCC | – | 0.000682 µM (active) |
| O=C1C=CC(=O)c2ccccc21 | inactive | – |
| CN(C)c1ccc(N=O)cc1 | inactive | – |
| CCCCCCCCCCCCCCC(Br)C(=O)O (configuration not stated) | – | 9.18 µM (active) |
| Brc1c(Br)c(Br)c(Oc2c(Br)c(Br)c(Br)c(Br)c2Br)c(Br)c1Br | inactive | – |
| COP(=S)(OC)Oc1cc(Cl)c(I)cc1Cl | – | 38.6 µM (active) |
| O=C1c2ccccc2C(=O)C1C(=O)C(c1ccccc1)c1ccc(Cl)cc1 (configuration not stated) | inactive | – |
| c1cc[c]([Sb]([c]2ccccc2)[c]2ccccc2)cc1 | – | 4.36 µM (active) |
| COc1ccc([N+](=O)[O-])cc1O | inactive | – |
| CCCCCCCCCCCCN(C)C | inactive | – |
